Experimental data published in ChEMBL document CHEMBL1157539, “Thousands of chemical starting points for antimalarial lead identification” (Nature, 2010).

These molecules were tested on Plasmodium falciparum (assay: GSK_TCMDC: Inhibition of Plasmodium falciparum 3D7 in whole red blood cells, using parasite LDH activity as an index of growth. Test compounds present at 2uM).
Type: functional
For O=C(NCCN1CCCC1)c1cccc(Nc2nccc(Nc3ccc(Oc4ccccc4)cc3)n2)c1, the Inhibition was 100%.
Molecule CC(C)c1ccc(CN(C)CCCCNC(=O)c2ccc(NC(=O)c3ccc(Cl)cc3)cc2)cc1 has an Inhibition of 92%.
Work on O=C(Nc1ccc(-c2nc3ccccc3[nH]2)cc1)C1CCCN(C2CCC2)C1 (stereo not given) yielded an Inhibition of 90%.
With COc1cc2ncnc(Nc3ccc(OCc4ccccc4)c(OCc4ccccc4)c3)c2cc1OC.Cl the Inhibition was 100%.
O=C(Nc1ccc2[nH]c(-c3ccccc3)nc2c1)c1cc(-c2ccc3c(c2)OCCO3)n[nH]1.O=C(O)C(F)(F)F was tested, and the Inhibition was 100%.
COc1ccc(-n2nc(C)cc2C(=O)NCc2ccc(-c3c(C)noc3C)cc2)cc1 showed an Inhibition of 100%.
COc1ccc2nccc(NC(=O)OC3CCC(NCc4ccc5c(n4)NC(=O)CS5)CC3)c2c1 (stereo not given) gave an Inhibition of 98%.
For CC1(C)NC(N)=NC(=N)N1OCc1cc(Cl)cc2c1OCOC2.Cl, the Inhibition was 95%.
Molecule CCCNC(=O)c1cncc(-c2cccc(CNC3Cc4ccccc4C3)c2)c1.O=C(O)C(F)(F)F has an Inhibition of 100%.
For CC(=O)O.Cc1cc(F)ccc1[C@H]1CNCCN1C(=O)N(C)[C@@H](C)c1cc(C(F)(F)F)cc(C(F)(F)F)c1, the Inhibition was 100%.
In the case of COc1cc(F)c2nccc([C@@H](O)CN3CCC(NCc4ccc5c(n4)NC(=O)CS5)CC3)c2c1, the Inhibition is reported as 100%.
CC(=O)N(C)c1cccc(CNc2cc(C)nc(Nc3ccc(C)cc3)n2)c1 showed an Inhibition of 97%.
CCNc1cc(C)nc(Nc2ccc(NS(=O)(=O)c3ccccc3)cc2)n1 was tested, and the Inhibition was 100%.
Cc1cc(NC(=O)Nc2ccc(C(C)C)cc2)c2ccccc2n1.Cl was tested, and the Inhibition was 99%.
CN1CCC(N2CCN(Cc3ccc(-c4ccc(-c5nc6ccccc6[nH]5)s4)cc3)CC2)CC1.O=C(O)C(F)(F)F showed an Inhibition of 100%.
CC(C)NC(=O)c1cccc(-c2cccc(OCCN3CCSCC3c3ccccc3)c2)c1 (stereo not given) gave an Inhibition of 89%.
O=C(O)C(F)(F)F.c1cc(CNCCc2ccncc2)cc(-c2csc(-c3nc4ccccc4[nH]3)c2)c1 showed an Inhibition of 100%.
For COc1ccc(-c2cn3c(C(=O)Nc4ccccc4Cl)c(-c4ccccc4)c4c3n2CCCC4)cc1, the Inhibition was 100%.
With CCc1nonc1NC(=O)c1oc2c(C)c(C)ccc2c1C the Inhibition was 89%.
CCn1c(=O)c(C(=O)Nc2cc(Cl)c(OC)cc2OC)nc2ccccc21 showed an Inhibition of 86%.
COc1cccc(NC(=O)Nc2ccc(C)c(-c3ccc(C(=O)Nc4ccncc4)cc3)c2)c1 gave an Inhibition of 99%.
Molecule Cc1ccc2c(N/N=C/c3cccc([N+](=O)[O-])c3)cc(C)nc2c1 has an Inhibition of 100%.
Cc1cccc2nc(-c3ccc(-c4ccc(NC(=O)NC5CC5c5ccccc5)cc4)cc3)[nH]c12 (stereo not given) was tested, and the Inhibition was 96%.
For CN1CCC(N(Cc2ccc(N3CCN(Cc4c[nH]c5ccc(Cl)cc45)CC3)nc2)C2CC2)CC1, the Inhibition was 100%.
CCOc1ccc2[nH]c(C)cc(=NN=Cc3ccccc3)c2c1 showed an Inhibition of 96%.

What follows are molecules tested on Plasmodium falciparum (assay: GSK_TCMDC: Inhibition of Plasmodium falciparum Dd2 in whole red blood cells, using parasite LDH activity as an index of growth. Test compounds present at 2uM).
Type: functional
Cc1cccc(OCC(=O)Nc2cccc(NC(=O)COc3cccc(C)c3)n2)c1 was tested, and the Inhibition was 30%.
Molecule CCn1c(Cc2ccccc2)nnc1Sc1ccc([N+](=O)[O-])c(C#N)c1 has an Inhibition of 72%.
CCOC(=O)CN1Cc2cc(NCc3ccc4ccc5nc(C)[nH]c(=O)c5c4c3)ccc2C1=O showed an Inhibition of 91%.
COc1ccc(-c2cc3ncn(CC(=O)N4CCN(c5cccc(OC)c5)CC4)c(=O)c3s2)cc1 showed an Inhibition of 26%.
For CN(C)CCNCc1ccc(-c2ccc(-c3nc4ccccc4[nH]3)s2)cc1.O=C(O)C(F)(F)F, the Inhibition was 100%.
For COc1ccc(-c2nc(NC(=O)Cc3cccc(OC)c3)sc2C)cc1, the Inhibition was 77%.
Molecule O=C(O)C(F)(F)F.OCCN1CCN(Cc2ccc(-c3cccc(-c4nc5cc(C(F)(F)F)ccc5[nH]4)c3)cc2)CC1 has an Inhibition of 83%.
With OC(CNc1ccnc(Nc2cccc(OCCCN3CCOCC3)c2)n1)c1ccccc1 (stereo not given) the Inhibition was 25%.
COc1cc2c(cc1C(F)(F)F)N(C(=O)Nc1cc(F)cc(-c3cncnc3)c1)CC2 was tested, and the Inhibition was 52%.
Cc1cc(Nc2ccccc2)nc(Nc2ccccc2C)n1.Cl gave an Inhibition of 27%.
Br.CCCOC(=O)c1ccc(OCCCON2C(=N)N=C(N)NC2(C)C)cc1 showed an Inhibition of 97%.
COC(=O)/C=C/c1ccc(CCC(C)NCC(O)c2cccc(Cl)c2)cc1 (stereo not given) was tested, and the Inhibition was 77%.
Cc1cccnc1Nc1nc(-c2ccccn2)cs1 gave an Inhibition of 99%.
In the case of CCCCCCC(C)c1cc(O)c2c(c1)OC(C)(C)C=C2c1ccncc1 (stereo not given), the Inhibition is reported as 29%.
COc1cccc(Nc2nc(Nc3cccc(C#N)c3)cc(-c3ccncc3)n2)c1 showed an Inhibition of 46%.
For O=C(NCCN1CCCC1)c1cccc(Nc2nccc(Nc3ccc(Oc4ccccc4)cc3)n2)c1, the Inhibition was 18%.
Work on CC(C)c1ccc(CN(C)CCCCNC(=O)c2ccc(NC(=O)c3ccc(Cl)cc3)cc2)cc1 yielded an Inhibition of 0%.
O=C(Nc1ccc(-c2nc3ccccc3[nH]2)cc1)C1CCCN(C2CCC2)C1 (stereo not given) was tested, and the Inhibition was 5%.
For COc1cc2ncnc(Nc3ccc(OCc4ccccc4)c(OCc4ccccc4)c3)c2cc1OC.Cl, the Inhibition was 57%.
With O=C(Nc1ccc2[nH]c(-c3ccccc3)nc2c1)c1cc(-c2ccc3c(c2)OCCO3)n[nH]1.O=C(O)C(F)(F)F the Inhibition was 75%.
In the case of COc1ccc(-n2nc(C)cc2C(=O)NCc2ccc(-c3c(C)noc3C)cc2)cc1, the Inhibition is reported as 92%.
In the case of COc1ccc2nccc(NC(=O)OC3CCC(NCc4ccc5c(n4)NC(=O)CS5)CC3)c2c1 (stereo not given), the Inhibition is reported as 39%.
With CC1(C)NC(N)=NC(=N)N1OCc1cc(Cl)cc2c1OCOC2.Cl the Inhibition was 64%.
CCCNC(=O)c1cncc(-c2cccc(CNC3Cc4ccccc4C3)c2)c1.O=C(O)C(F)(F)F gave an Inhibition of 2%.
CC(=O)O.Cc1cc(F)ccc1[C@H]1CNCCN1C(=O)N(C)[C@@H](C)c1cc(C(F)(F)F)cc(C(F)(F)F)c1 showed an Inhibition of 99%.
COc1cc(F)c2nccc([C@@H](O)CN3CCC(NCc4ccc5c(n4)NC(=O)CS5)CC3)c2c1 showed an Inhibition of 25%.
CC(=O)N(C)c1cccc(CNc2cc(C)nc(Nc3ccc(C)cc3)n2)c1 gave an Inhibition of 21%.
With CCNc1cc(C)nc(Nc2ccc(NS(=O)(=O)c3ccccc3)cc2)n1 the Inhibition was 54%.
For Cc1cc(NC(=O)Nc2ccc(C(C)C)cc2)c2ccccc2n1.Cl, the Inhibition was 16%.
CN1CCC(N2CCN(Cc3ccc(-c4ccc(-c5nc6ccccc6[nH]5)s4)cc3)CC2)CC1.O=C(O)C(F)(F)F gave an Inhibition of 100%.
Molecule CC(C)NC(=O)c1cccc(-c2cccc(OCCN3CCSCC3c3ccccc3)c2)c1 (stereo not given) has an Inhibition of 45%.
O=C(O)C(F)(F)F.c1cc(CNCCc2ccncc2)cc(-c2csc(-c3nc4ccccc4[nH]3)c2)c1 showed an Inhibition of 99%.
COc1ccc(-c2cn3c(C(=O)Nc4ccccc4Cl)c(-c4ccccc4)c4c3n2CCCC4)cc1 showed an Inhibition of 1%.
Molecule CCc1nonc1NC(=O)c1oc2c(C)c(C)ccc2c1C has an Inhibition of 64%.
With CCn1c(=O)c(C(=O)Nc2cc(Cl)c(OC)cc2OC)nc2ccccc21 the Inhibition was 84%.
In the case of COc1cccc(NC(=O)Nc2ccc(C)c(-c3ccc(C(=O)Nc4ccncc4)cc3)c2)c1, the Inhibition is reported as 64%.
For Cc1ccc2c(N/N=C/c3cccc([N+](=O)[O-])c3)cc(C)nc2c1, the Inhibition was 97%.
Cc1cccc2nc(-c3ccc(-c4ccc(NC(=O)NC5CC5c5ccccc5)cc4)cc3)[nH]c12 (stereo not given) showed an Inhibition of 3%.
CN1CCC(N(Cc2ccc(N3CCN(Cc4c[nH]c5ccc(Cl)cc45)CC3)nc2)C2CC2)CC1 was tested, and the Inhibition was 76%.
CCOc1ccc2[nH]c(C)cc(=NN=Cc3ccccc3)c2c1 showed an Inhibition of 8%.
